The nature of assay [1]: inhibitors of TNFa-induced NFkB p65 translocation, primary screen, imaging, HUVEC, MLSMR starter and 10KST1 sets (AID 438;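 active = inhibition above 20% together with a positive visual image hit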;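 note: compound added about 3h40 before a 20 min TNFalpha stimulation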;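 for inhibition: signal is the nuclear over cytoplasmic p65 intensity ratio per well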). To be noted: HUVEC TNFa-induced p65 nuclear translocation; cell count: measured here: nuclei count (cytotoxicity indicator), at 2.08 µM unless noted; inhibition: at 2 µM, stronger effect = higher value unless noted.
Assay [2] is described as follows: reduction of polyQ htt aggregates in cells – imaging, exon1htt(103Q)mCFP cells, high-content imaging, primary screen (AID 483;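 active = visual image review flags a hit and inhibition of aggregation exceeds 20%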;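 note: compound exposure lasted 3 days before fixation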;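 for nuclei count: percent of the per-plate median nuclei count of sample wells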). The conditions noted are these: exon1htt(103Q)mCFP cell line, aggregate imaging, at 2 µM; inhibition of aggregation: stronger effect = higher value; nuclei count: measured here: cell count, toxicity.
The nature of assay [3]: endothelial E-selectin expression blockers – imaging, HUVEC, immunofluorescence, MLSMR starter and 10KST1 sets, primary screen (AID 487;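 active = visually confirmed hit in the image check and inhibition above 20%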;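 for inhibition: signal is fraction of cell area covered by stained E-selectin grains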;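 for nuclei count: 100% = median nuclei count of all wells on the same plate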). The conditions noted are these: HUVEC TNFalpha-induced E-selectin immunofluorescence imaging, at 2 µM; inhibition: stronger effect = higher value; nuclei count: measured here: cell number, toxicity.
For assay [4], the target named is Voltage-gated potassium channel subunit beta-2 (Rattus norvegicus) (UniProt P62483). The assay is described as follows: inhibitors of rat Kvbeta2 reductase activity – biochemical, NADPH fluorescence, primary screen (AID 622).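 Note: slope of raw intensity against log time taken from 70 to 1610 s.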 To be noted: recombinant KvBeta, 4-cyanobenzaldehyde reduction, at 10 µM, stronger effect = higher value.
Chain of Voltage-gated potassium channel subunit beta-2 (Rattus norvegicus) (P62483 whole entry, looked up): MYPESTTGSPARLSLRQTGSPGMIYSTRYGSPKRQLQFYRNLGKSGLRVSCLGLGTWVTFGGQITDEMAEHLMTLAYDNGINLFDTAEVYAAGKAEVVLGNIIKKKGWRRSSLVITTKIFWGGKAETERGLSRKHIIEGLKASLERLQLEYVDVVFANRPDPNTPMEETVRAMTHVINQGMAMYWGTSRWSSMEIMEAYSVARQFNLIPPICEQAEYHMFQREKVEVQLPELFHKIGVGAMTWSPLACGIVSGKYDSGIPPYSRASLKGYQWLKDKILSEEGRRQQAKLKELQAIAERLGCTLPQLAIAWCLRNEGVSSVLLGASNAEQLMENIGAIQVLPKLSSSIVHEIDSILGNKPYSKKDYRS
Assay [5] has the same target. Kind of assay: enhancers of rat Kvbeta2 NADPH turnover – biochemical, NADPH fluorescence, primary screen (AID 623;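 active = NADPH fluorescence slope more negative than the mean of all samples by about 3 SD, 99.7% confidence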;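 note: fluorescence intensity change per second fitted from 20 to 320 s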). The conditions noted are these: Recombinant KvBeta, NADPH fluorescence decrease slope, 10 min; at 10 µM; stronger effect = lower value.
The target of assay [6] is Alpha-2C adrenergic receptor (Homo sapiens) (UniProt P18825). Kind of assay: compounds altering alpha2C-coupled GIRK flux – cell-based, HEK293 alpha2C/GIRK1/2, thallium flux, primary screen (AID 624;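 active = fluorescence slope after compound addition differing from the mean of all screened samples at 99.7% confidence, in either direction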;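 note: slope of fluorescence ratio to pre-addition baseline per second over 15 to 24 s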). To be noted: thallium flux BTC fluorescence, at 10 µM, actives lie on both sides.
Chain of Alpha-2C adrenergic receptor (Homo sapiens) (P18825 whole entry, looked up): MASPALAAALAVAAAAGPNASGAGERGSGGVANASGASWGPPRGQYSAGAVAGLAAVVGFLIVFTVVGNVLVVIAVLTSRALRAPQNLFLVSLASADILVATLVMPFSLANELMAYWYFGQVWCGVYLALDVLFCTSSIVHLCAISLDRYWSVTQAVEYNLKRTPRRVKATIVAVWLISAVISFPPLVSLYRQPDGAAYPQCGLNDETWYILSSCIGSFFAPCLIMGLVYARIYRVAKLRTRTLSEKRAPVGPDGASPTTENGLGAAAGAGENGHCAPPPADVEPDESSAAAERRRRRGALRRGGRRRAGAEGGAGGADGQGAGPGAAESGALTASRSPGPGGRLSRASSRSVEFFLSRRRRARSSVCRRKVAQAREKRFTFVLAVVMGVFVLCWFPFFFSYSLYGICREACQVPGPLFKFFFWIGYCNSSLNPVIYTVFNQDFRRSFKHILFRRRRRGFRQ
The nature of assay [7]: blockers of RIG-like receptor reporter activation – cell-based, Sendai virus stimulus, luciferase, 10K MLSCN set, TLR/RLR signaling modifier project, primary screen (AID 602276;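 active = inhibition at or above 50% at 10 µM; inactive = inhibition below 50%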;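 note: firefly luciferase from ISG56 promoter only with Renilla not read in this screen; 0% = Sendai virus plus DMSO and 100% = medium plus DMSO without virus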). The conditions noted are these: HEK293 RL24 IRF3 luciferase reporter, at 10 µM, stronger effect = higher value. (In general: In a reporter assay the amount or activity of a reporter protein is the signal.)
Assay [8] is described as follows: TLR3 IRF3 reporter activation blockers – cell-based, poly I:C stimulus, luciferase, 10K MLSCN set, primary screen (AID 602277;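 active = inhibition of the reporter signal at or above 50%; inactive = inhibition below 50%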). To be noted: HEK293-TLR3 RL24 IRF3 luciferase reporter, at 10 µM, stronger effect = higher value.

The structures appear in SMILES notation. The source made the active and inactive calls.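 Rule for the calls, unless noted: active = fluorescence slope higher than the sample average by over 3 SD (cut at about -0.22 in these data, passing the limit was not always enough); inactive = the rest.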

As a reminder, the inhibition is the drop in the measured response relative to a control, in per cent. Take `COc1ccc(OC)c(N2C(=O)NC(=O)C(CCc3ccncc3)(CCc3ccncc3)C2=O)c1`: in assay [1], the cell count was 397. Besides, the inhibition in assay [1] was 1% (inactive); in assay [3] it was -73% (inactive); in assay [7], 10.1% (inactive); in assay [8] it was 12% (inactive). The inhibition of aggregation in assay [2] was -24.7% (inactive). In addition, the nuclei count in assay [2] was determined as 107%; in assay [3], 115%. Moreover, the fluorescence slope in assay [4] is -0.329 (inactive). In addition, in assay [5], the NADPH fluorescence slope was -2.9e-06 (inactive). The slope in assay [6] was 0.00479 (inactive).

On to `Cc1ccc(Cn2c(C)c3cnn(CC(=O)N4CCC5(CC4)OCCO5)c(=O)c3c2C)cc1`, for which the cell count in assay [1] was 471. Also, the inhibition is -6.5% (inactive) in assay [1], -135% (inactive) in assay [3], 9.46% (inactive) in assay [7] and -2.44% (inactive) in assay [8]. Besides, in assay [2], the inhibition of aggregation was -6.5% (inactive). For the same compound, the nuclei count in assay [2] and in assay [3] was 110% in each case. Also, the fluorescence slope in assay [4] is -0.332 (inactive). Besides, in assay [5], the NADPH fluorescence slope is -6.2e-05 (inactive). Besides, the slope in assay [6] was 0.0048 (inactive).

As for `COc1ccccc1-n1c(O)c(C=NCc2ccc3c(c2)OCO3)c(=O)[nH]c1=O`, the cell count in assay [1] was determined as 758. Also, the inhibition is -13.8% (inactive) in assay [1], -117% (inactive) in assay [3], 2.15% (inactive) in assay [7] and 9.73% (inactive) in assay [8]. For the same compound, the inhibition of aggregation in assay [2] was -35.1% (inactive). Moreover, the nuclei count in assay [2] was 121%; in assay [3], 124%. Moreover, in assay [4], the fluorescence slope was -0.611 (inactive). The NADPH fluorescence slope in assay [5] is -5.6e-05 (inactive). In addition, in assay [6], the slope was 0.00662 (inactive).

Take `CC(=NCc1ccc2c(c1)OCO2)c1c(O)n(C)c(=O)n(C)c1=O`: the cell count in assay [1] is 629. The inhibition in assay [1] is -10.8% (inactive); in assay [3], 5.3% (inactive); in assay [7], 20.7% (inactive); in assay [8], 25.9% (inactive). Besides, in assay [2], the inhibition of aggregation is 0.7% (inactive). Further, the nuclei count turned out to be 94.1% in assay [2] and 97.5% in assay [3]. The fluorescence slope in assay [4] is -0.409 (inactive). Moreover, the NADPH fluorescence slope in assay [5] is 1.3e-05 (inactive). In assay [6], the slope is 0.00333 (inactive).

`CCCCN1C(=O)NC(=O)C2(Cc3c(nc4c(C)cccn4c3=O)N3CCc4ccccc4C32)C1=O` (stereo not given) registered a cell count in assay [1] of 373. In addition, the inhibition is -0.5% (inactive) in assay [1], -176% (inactive) in assay [3], 14% (inactive) in assay [7] and 32.3% (inactive) in assay [8]. For the same compound, the inhibition of aggregation in assay [2] was -11.7% (inactive). For the same compound, the nuclei count in assay [2] was 106%; in assay [3] it was 111%. Further, the fluorescence slope in assay [4] is -0.482 (inactive). In addition, the NADPH fluorescence slope in assay [5] was -4.8e-05 (inactive). The slope in assay [6] was 0.0045 (inactive).

Turning to `CC#CP(=O)(OCC)C(O)(c1ccccc1)C(F)(F)F` (stereo not given), the cell count in assay [1] stood at 621. Further, the inhibition was 12.5% (inactive) in assay [1], -29.4% (inactive) in assay [3], 15% (inactive) in assay [7] and 23.4% (inactive) in assay [8]. Besides, in assay [2], the inhibition of aggregation is 4.9% (inactive). The nuclei count was found to be 90.8% in assay [2] and 110% in assay [3]. In addition, the fluorescence slope in assay [4] is -0.621 (inactive). For the same compound, the NADPH fluorescence slope in assay [5] was 5.6e-07 (inactive). Besides, the slope in assay [6] was 0.0037 (inactive).

On to `Cc1cnn(C2CCN(C)CC2)c1N`, for which the cell count in assay [1] stood at 791. For the same compound, the inhibition in assay [1] is -7.4% (inactive); in assay [3], 0.5% (inactive); in assay [7], -8.1% (inactive); in assay [8], 14.8% (inactive). Further, the inhibition of aggregation in assay [2] was -22.3% (inactive). Also, the nuclei count in assay [2] came to 75.4%; in assay [3] it was 110%. Further, in assay [4], the fluorescence slope was -0.495 (inactive). In addition, in assay [5], the NADPH fluorescence slope was 1.3e-05 (inactive). Moreover, the slope in assay [6] is 0.00651 (inactive).

As to `Cc1cccc(C2=NCC(=O)N(CC(=O)NCc3ccco3)c3sc4c(c32)CCCC4)c1`, the cell count in assay [1] stood at 291. For the same compound, the inhibition was 14.7% (inactive) in assay [1], -48.4% (inactive) in assay [3], 14.4% (inactive) in assay [7] and 49.8% (inactive) in assay [8]. The inhibition of aggregation in assay [2] is 13.6% (inactive). The nuclei count in assay [2] was 92.1%; in assay [3] it was 87.3%. For the same compound, the fluorescence slope in assay [4] is -0.56 (inactive). Besides, in assay [5], the NADPH fluorescence slope is -8.4e-05 (inactive). Moreover, in assay [6], the slope is 0.00582 (inactive).

With `COc1ccc(CC2C(=O)NC(=O)NC2=O)c(OC)c1`, the cell count in assay [1] turned out to be 757. Moreover, the inhibition in assay [1] was 1.7% (inactive); in assay [3], -3.4% (inactive); in assay [7], -6.04% (inactive); in assay [8] it was -0.414% (inactive). In addition, the inhibition of aggregation in assay [2] is -24.3% (inactive). The nuclei count in assay [2] and in assay [3] was 105% each time. Moreover, the fluorescence slope in assay [4] is -0.406 (inactive). For the same compound, in assay [5], the NADPH fluorescence slope was 5.3e-05 (inactive). The slope in assay [6] is 0.00731 (inactive).

Turning to `COc1ccc(CCn2c(O)c(C=NCc3cccnc3)c(=O)[nH]c2=O)cc1OC`, the cell count in assay [1] was 716. The inhibition in assay [1] is -1.7% (inactive); in assay [3], 72.3% (active); in assay [7] it was 19.4% (inactive); in assay [8] it was 18.7% (inactive). The inhibition of aggregation in assay [2] was -17.3% (inactive). In addition, the figures for the nuclei count in assay [2] and in assay [3] were 111% and 90.2%, respectively. Also, the fluorescence slope in assay [4] is -0.629 (inactive). Further, the NADPH fluorescence slope in assay [5] is 1.1e-05 (inactive). Moreover, the slope in assay [6] is 0.00366 (inactive).

In turn, `CCOCC(=O)NC1CCSC1=O` (stereo not given) yielded a cell count in assay [1] of 342. Also, the inhibition was -5% (inactive) in assay [1], 10.8% (inactive) in assay [3], 18.6% (inactive) in assay [7] and 23.1% (inactive) in assay [8]. Besides, the inhibition of aggregation in assay [2] was 17.7% (inactive). Further, the nuclei count turned out to be 75.2% in assay [2] and 95.3% in assay [3]. The fluorescence slope in assay [4] was -0.48 (inactive). Moreover, the NADPH fluorescence slope in assay [5] is -4.8e-05 (inactive). Also, the slope in assay [6] was 0.00601 (inactive).

In turn, `O=C(CCCOc1ccc(Cl)cc1Cl)N1CCC2(CC1)OCCO2` came in with a cell count in assay [1] of 751. In addition, the inhibition was -20.4% (inactive) in assay [1], -51.1% (inactive) in assay [3], -4.5% (inactive) in assay [7] and -38.8% (inactive) in assay [8]. Besides, the inhibition of aggregation in assay [2] was -14.9% (inactive). Also, the nuclei count in assay [2] came out at 114%; in assay [3], 102%. Besides, in assay [4], the fluorescence slope was -0.365 (inactive). For the same compound, the NADPH fluorescence slope in assay [5] is -4.9e-05 (inactive). The slope in assay [6] was 0.0028 (inactive).

As to `O=C(C(Cc1ccccc1)NS(=O)(=O)c1ccc(F)cc1)N1CCC2(CC1)OCCO2` (stereo not given), the cell count in assay [1] came to 381. The inhibition in assay [1] is -11.2% (inactive); in assay [3] it was -43.8% (inactive); in assay [7] it was 11.2% (inactive); in assay [8] it was 37.1% (inactive). For the same compound, the inhibition of aggregation in assay [2] was -7% (inactive). Moreover, the nuclei count in assay [2] turned out to be 99.8%; in assay [3], 122%. In addition, the fluorescence slope in assay [4] was -0.437 (inactive). In addition, in assay [5], the NADPH fluorescence slope is 8.6e-06 (inactive). Besides, the slope in assay [6] is 0.00508 (inactive).

In assay [1], `O=C(Cn1ncc2c3ccccc3n(Cc3ccc(F)cc3)c2c1=O)N1CCC2(CC1)OCCO2` yielded a cell count of 454. In addition, the inhibition was 2.9% (inactive) in assay [1], -167% (inactive) in assay [3], 7.71% (inactive) in assay [7] and 2.33% (inactive) in assay [8]. The inhibition of aggregation in assay [2] was -17.5% (inactive). Further, the nuclei count in assay [2] was 74.9%; in assay [3] it was 130%. Besides, the fluorescence slope in assay [4] was -0.295 (inactive). Moreover, the NADPH fluorescence slope in assay [5] was -5.2e-05 (inactive). Also, the slope in assay [6] was 0.00589 (inactive).

`CC(C)C(=O)c1cn(Cc2ccccc2C#N)c2ccccc12` returned a cell count in assay [1] of 504. Moreover, the inhibition in assay [1] is 3.5% (inactive); in assay [3], -24.8% (inactive); in assay [7] it was 17.4% (inactive); in assay [8], 20.1% (inactive). The inhibition of aggregation in assay [2] was 11.4% (inactive). Besides, the nuclei count in assay [2] is 72.7%; in assay [3], 99.8%. For the same compound, the fluorescence slope in assay [4] is -0.376 (inactive). In addition, the NADPH fluorescence slope in assay [5] was 3.6e-05 (inactive). In assay [6], the slope is 0.00712 (inactive).
